This passage reports activity change, less the hit threshold results from PubChem BioAssay AID1942 (Johns Hopkins Ion Channel Center, 2009).

The structures appear in SMILES notation. The campaign covered roughly 2,400 compounds. About 580 (24%) were called active. Not all results are given here. Unmarked numbers belong to inactive results.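 The calls were made as follows: active = activity change at or above the mean plus 3 SD of buffer wells without dofetilide, per plate; inactive = the rest.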

Potassium voltage-gated channel subfamily KQT member 2 (Rattus norvegicus), sequence (O88943 whole entry, looked up): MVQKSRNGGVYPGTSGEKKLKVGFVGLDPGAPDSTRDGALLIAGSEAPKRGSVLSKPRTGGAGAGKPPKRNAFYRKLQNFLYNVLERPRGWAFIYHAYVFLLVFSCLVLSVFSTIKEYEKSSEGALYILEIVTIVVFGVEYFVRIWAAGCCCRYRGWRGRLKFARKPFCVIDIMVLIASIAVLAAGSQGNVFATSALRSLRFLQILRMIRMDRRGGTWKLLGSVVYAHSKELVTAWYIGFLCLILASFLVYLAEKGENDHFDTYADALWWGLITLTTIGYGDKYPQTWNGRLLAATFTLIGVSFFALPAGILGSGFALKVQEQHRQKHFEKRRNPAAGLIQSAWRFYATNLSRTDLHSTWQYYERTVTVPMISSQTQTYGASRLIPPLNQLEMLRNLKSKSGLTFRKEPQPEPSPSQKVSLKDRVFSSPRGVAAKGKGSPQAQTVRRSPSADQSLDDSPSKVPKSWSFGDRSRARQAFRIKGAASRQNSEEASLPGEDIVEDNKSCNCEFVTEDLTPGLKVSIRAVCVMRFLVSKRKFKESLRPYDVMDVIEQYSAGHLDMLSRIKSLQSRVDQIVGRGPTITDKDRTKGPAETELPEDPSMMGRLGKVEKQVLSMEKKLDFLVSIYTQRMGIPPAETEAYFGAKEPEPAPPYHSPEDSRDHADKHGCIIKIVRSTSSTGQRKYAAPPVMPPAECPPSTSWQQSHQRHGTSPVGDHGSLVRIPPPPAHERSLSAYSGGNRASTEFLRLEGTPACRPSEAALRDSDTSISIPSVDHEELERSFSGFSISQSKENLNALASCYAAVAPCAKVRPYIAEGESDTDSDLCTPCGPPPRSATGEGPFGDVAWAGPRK

The assay concerns the target Potassium voltage-gated channel subfamily KQT member 2 (Rattus norvegicus) (UniProt O88943). In words: rat KCNQ2 channel activation by compounds alone, confirmation, counter-screen for hERG block protector project, cell-based, CHO, FluxOR thallium flux (AID 1942).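 Also: normalized value minus buffer-control mean plus three SD of buffer wells.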 As to conditions: CHO-KCNQ2 cells, FluxOR thallium flux fluorescence; at 10 µM; stronger effect = higher value. A general note: Counterscreens check selectivity or assay interference.
Consider `O=C(NC(=S)Nc1nc2c(s1)CSc1ccccc1-2)c1ccccc1`, for which the activity change, less the hit threshold was -2.4%.

Consider `S=C(Nc1ccccc1)Nc1nc2ccccc2n1CCOc1ccccc1`, for which the activity change, less the hit threshold is -19.7%.

In the case of `O=[N+]([O-])c1ccc(Nc2ccccc2F)nc1`, the activity change, less the hit threshold is -2.6%.

Regarding `C/C(=N\NC(=O)c1cc2ccccc2cc1O)c1ccccn1`, the activity change, less the hit threshold was -9.4%.

With `Cc1ccc(S(=O)(=O)N2CCOCC2)cc1NC(=O)COC(=O)c1cccnc1Cl`, the activity change, less the hit threshold is -22.8%.

As for `CCc1cccc(C)c1NC(=O)Cc1ccsc1`, the activity change, less the hit threshold was -12.4%.

On to `CCCC(=O)n1nc(-c2ccccc2)nc1N`, for which the activity change, less the hit threshold was -17.9%.

For `Cn1c(=O)cc(-c2ccccc2)c2ccccc21`, the activity change, less the hit threshold is -20.4%.

Consider `CC1=NN(c2ccccc2)C(=O)C1C(=O)c1ccc(Cl)cc1` (stereo not drawn), for which the activity change, less the hit threshold was -0.6%.

As for `O=C(O)c1ccc(Cl)cc1Nc1nc2cc(Cl)ccc2o1`, the activity change, less the hit threshold was -1.7%.

For `O=c1c2cc(Cl)ccc2nc(-c2ccc(Cl)c(Cl)c2)n1O`, the activity change, less the hit threshold was 127% (active).

For `Cc1ccccc1Cn1c(O)c(N=NC(=S)Nc2ccccc2F)c2ccccc21`, the activity change, less the hit threshold was -20.7%.

Turning to `CCC1(c2ccc(Cl)cc2)NC(=S)N(c2ccc(C)cc2)N1` (stereo not drawn), the activity change, less the hit threshold was 83.8% (active).

With `COc1ccc(CCN2C(=O)CSC2=S)cc1OC`, the activity change, less the hit threshold is -24%.

Take `O=C(NC(=S)Nc1ccccc1F)c1ccc(Br)o1`: the activity change, less the hit threshold is 59.7% (active).

As to `Cc1onc(C(=O)N2CCC(C(N)=O)CC2)c1-c1ccccc1Cl`, the activity change, less the hit threshold was -22.2%.

`CCOC(=O)c1cnc(-n2nc(C)cc2C)nc1Nc1cccc(C(=O)O)c1`: the activity change, less the hit threshold is -13.4%.

For `CC(C1CC2CCC1C2)n1c(-c2cccs2)n[nH]c1=S` (stereo not drawn), the activity change, less the hit threshold is -7.9%.

For the compound `Cc1cc2ccccn2c1C(=S)NC(=O)c1ccccc1`, the activity change, less the hit threshold was 40.3% (active).

As to `Cc1cc(C)cc(-n2nnc(C(=O)NCc3ccc4c(c3)OCO4)c2N)c1`, the activity change, less the hit threshold is -15.8%.

As to `Cc1ccc(OC(=O)c2sc3ncn(C)c(=O)c3c2C)cc1`, the activity change, less the hit threshold was -29.2%.

`CCc1ccc(NC(=O)C(=O)NNC(=O)c2ccc(OC)cc2)cc1`: the activity change, less the hit threshold was 100% (active).

For the compound `COCCNC(=O)C1CCN(S(=O)(=O)N2CCC3(CC2)OCCO3)CC1`, the activity change, less the hit threshold is -21.8%.

In the case of `COc1cc2c(cc1OC)C(c1ccc([N+](=O)[O-])cc1)N(C(C)=O)CC2` (stereo not drawn), the activity change, less the hit threshold was -27%.

In the case of `O=S(=O)(Nc1cccc(-n2cnnn2)c1)c1ccc(Cl)nc1`, the activity change, less the hit threshold is -9%.

With `Cc1ccc(NC(=O)C2C3CCC(O3)C2C(=O)O)cc1C` (stereo not drawn), the activity change, less the hit threshold was -2.7%.

Regarding `CC(C)C1Cc2c(sc3[nH]c(=S)n(Cc4ccccc4)c(=O)c23)CO1` (stereo not drawn), the activity change, less the hit threshold is 19.3% (active).

On to `CCCCOC(=S)NC(=O)c1sc2ccccc2c1Cl`, for which the activity change, less the hit threshold was 71.2% (active).

For `O=C(O)c1c2c(nc3ccccc13)/C(=C/c1cccc([N+](=O)[O-])c1)CCC2`, the activity change, less the hit threshold was -21%.

On to `O=c1ccn(Cc2ccc(F)cc2)c2ccnc(C(F)(F)F)c12`, for which the activity change, less the hit threshold was -16.3%.

In the case of `O=C(O)c1ccc(S(=O)(=O)/N=C2\C=C(Nc3ccccc3F)C(=O)c3ccccc32)cc1`, the activity change, less the hit threshold was 3.9% (active).

Consider `CC(=O)OCC1O[C@@H](O[C@@H]2C[C@H]3C(C)(C)[C@H](OC(C)=O)CC[C@]3(C)[C@H]3CC[C@]45C[C@]4(CC[C@H]5[C@@H](C)C[C@@H](O)[C@H](O)C(C)(C)O)[C@@]32C)[C@H](O)[C@@H](O)[C@@H]1O` (stereo partly drawn), for which the activity change, less the hit threshold was 1% (active).

As to `Cc1cccc2nc(-c3cccnc3)c(NCCC(C)C)n12`, the activity change, less the hit threshold was -51.2%.

Take `S=c1nc(SCc2ccccc2)[nH]c2ccccc12`: the activity change, less the hit threshold is 73.5% (active).

For the compound `COc1ccc(S(=O)(=O)Nc2cccnc2)cc1`, the activity change, less the hit threshold was -17.2%.

Turning to `CC(C)(C)NS(=O)(=O)c1ccc(NC(=O)c2cc(-c3ccccc3)nc3ccccc23)cc1`, the activity change, less the hit threshold is -22%.

For `COc1ccc(CN(Cc2cccnc2)C(=S)NCCc2ccccc2)cc1OC`, the activity change, less the hit threshold is -13.1%.

On to `CCCCNC(=S)N/N=C/C1=CCC2CC1C2(C)C` (stereo not drawn), for which the activity change, less the hit threshold was -17.2%.

Consider `O=C(O)c1ccccc1NC(=O)C1CCN(S(=O)(=O)c2cccc3nsnc23)CC1`, for which the activity change, less the hit threshold is -7%.

`C/C(CC(=O)Nc1ccccn1)=N\NC(=O)C(=O)Nc1cccc(Cl)c1C`: the activity change, less the hit threshold is 1.1% (active).

For the compound `COc1ccc(C(=O)CNc2ccccc2C#N)cc1`, the activity change, less the hit threshold is -15%.

Take `CCCCNC1=CC(=O)C(=O)c2ccccc21`: the activity change, less the hit threshold was -18.9%.

Regarding `COC(=O)c1cc2sc(Cl)cc2n1CC(=O)NCC1CCCO1` (stereo not drawn), the activity change, less the hit threshold is -16.1%.

Take `Nn1c(SCC(=O)Nc2ccccc2F)nnc1C1CCCCC1`: the activity change, less the hit threshold was -10.5%.

Take `CC1CCCCC1n1c(=S)[nH]c2ccccc2c1=O` (stereo not drawn): the activity change, less the hit threshold is 6.6% (active).

`Cc1nc(-c2nc(-c3c(C(=O)NNC(=O)c4ccc(Cl)cc4)noc3C)cs2)cs1`: the activity change, less the hit threshold is -1.2%.

Regarding `CN(C)C(=O)c1cc(C(=O)c2ccc(Cl)cc2Cl)c[nH]1`, the activity change, less the hit threshold is -14.9%.

As to `O=C(NC(=S)NNC(=O)[C@H]1C[C@@H]1c1ccccc1)c1cccc(F)c1`, the activity change, less the hit threshold was -30.9%.

Consider `O=C(Nc1cccnc1)c1ccc(COc2cc(Cl)ccc2Cl)o1`, for which the activity change, less the hit threshold was -20%.

With `Cc1c(Cl)c([N+](=O)[O-])nn1CC(=O)NCC(C)C`, the activity change, less the hit threshold is -16.4%.

For the compound `CCOc1ccc(N)c(SSc2cc(OCC)ccc2N)c1`, the activity change, less the hit threshold was -17%.

For `COc1cccc(/C=N/NC(=O)CSc2ccccc2C)c1O`, the activity change, less the hit threshold was -2.9%.

As to `S=c1nc(C2CC2)[nH]c2ccccc12`, the activity change, less the hit threshold is 35.2% (active).

As for `N#C/C(=C\c1ccc(-c2ccccc2Cl)o1)C(=O)Nc1nc2ccccc2s1`, the activity change, less the hit threshold was -10.9%.

Regarding `CC(NC(=O)NC1CCCCC1)c1ccccc1` (stereo not drawn), the activity change, less the hit threshold was 26.3% (active).

On to `CN(C)Cc1c(C(=O)N/N=C/c2ccccc2OCc2c(F)cccc2Cl)nnn1-c1nonc1N`, for which the activity change, less the hit threshold is -28.3%.

For `O=C(COc1ccc(Cl)cc1Cl)Nc1cccnc1`, the activity change, less the hit threshold was -20.4%.

Consider `CCCn1c(SCC(=O)N2CCN(C(C)=O)CC2)nc2sc3c(c2c1=O)CCC3`, for which the activity change, less the hit threshold was 29.6% (active).

On to `Cc1cccc(N2C(=O)C(O)=C(C(=O)c3cccs3)C2c2cccc(Oc3ccccc3)c2)n1` (stereo not drawn), for which the activity change, less the hit threshold was -18.2%.

Regarding `O=C1CC(O)(C(F)(F)F)Oc2c1ccc1ccccc21` (stereo not drawn), the activity change, less the hit threshold is 28.3% (active).

On to `Cc1ccc(NC(=O)C(=O)NNC(=O)c2cccs2)cc1`, for which the activity change, less the hit threshold is 60.8% (active).

For the compound `O=C(O)/C=C/C(=O)Nc1ccc(OC(F)(F)F)cc1`, the activity change, less the hit threshold is -10.2%.

Take `COc1ccccc1N=Nc1ccc(O)c2ncccc12`: the activity change, less the hit threshold is 15.6% (active).

Turning to `Cc1cccc(N/C(N)=N/c2nc(C)cc(=O)[nH]2)c1`, the activity change, less the hit threshold is -13.7%.

Turning to `COc1ccc(CCNC(=O)Cn2c(=O)n(-c3ccc(F)cc3)c(=O)c3sccc32)cc1OC`, the activity change, less the hit threshold is -19.4%.

Consider `Oc1c(Br)cc(Cl)cc1C=Nc1ccccc1Br`, for which the activity change, less the hit threshold was 28.2% (active).

Consider `O=C1OC(/C=C/c2ccccc2)=NC/1=C/c1ccco1`, for which the activity change, less the hit threshold is -29%.

As to `COc1ccc(N2CCN(C(=O)c3ccc(-c4ccccc4)cc3)CC2)cc1`, the activity change, less the hit threshold was -20%.

For the compound `CN(CC(=O)Nc1ccc(OC(F)(F)F)cc1)S(=O)(=O)c1cnc[nH]1`, the activity change, less the hit threshold is -18.2%.

Consider `CCCCCOc1ccc(C2C(C(C)=O)=C(C)Nc3ncnn32)cc1OC` (stereo not drawn), for which the activity change, less the hit threshold was -11.7%.

With `Cc1ccc(NC(=O)CN2C(=O)S/C(=C\c3ccc(-c4cccc(C(=O)O)c4C)o3)C2=O)cc1`, the activity change, less the hit threshold is -27%.

Turning to `COc1ccc(-c2cc(C(=O)N3CCCC3)no2)cc1OC`, the activity change, less the hit threshold was 2.6% (active).

Regarding `O=C(N/N=C/c1ccc(Sc2ccccn2)o1)c1cc2ccccc2cc1O`, the activity change, less the hit threshold is -4.5%.

On to `CN(c1cccc(NS(=O)(=O)c2cccc([N+](=O)[O-])c2)c1)S(C)(=O)=O`, for which the activity change, less the hit threshold was -9.2%.

In the case of `COc1ccc(-n2c(O)c(/C=C3\C=Nc4ccccc43)c(=O)[nH]c2=O)cc1`, the activity change, less the hit threshold was -40%.

In the case of `COc1ccccc1-n1c(CCC(=O)O)ccc1-c1ccccc1`, the activity change, less the hit threshold is -13.3%.

With `COc1ccc(C)cc1S(=O)(=O)NC1CCCCC1`, the activity change, less the hit threshold was -6.4%.

Regarding `COc1ccc(NS(=O)(=O)c2ccc3ccccc3c2)c2ncccc12`, the activity change, less the hit threshold is -12.6%.

For the compound `O=C(COc1ccc(Cl)cc1)N1CCN(Cc2ccc3c(c2)OCO3)CC1`, the activity change, less the hit threshold is -4.9%.

As to `O=C(c1cccs1)N1CCN(C23CC4CC(CC(C4)C2)C3)CC1`, the activity change, less the hit threshold is -10.7%.

For the compound `Cc1ccc(C)c(N2CCN(S(=O)(=O)c3ccc(-c4ccc(=O)[nH]n4)o3)CC2)c1`, the activity change, less the hit threshold is -14.6%.

Turning to `CC(Oc1ccc(Cl)cc1Cl)C(=O)Nc1cccnc1` (stereo not drawn), the activity change, less the hit threshold was -25.1%.

`CCOc1cccc(/C=N/NC(=O)c2ccc3c(c2)OCCO3)c1O`: the activity change, less the hit threshold is -18.5%.

Regarding `CCC1(c2ccccc2)NC(=S)N(c2ccc(C)c(C)c2)N1` (stereo not drawn), the activity change, less the hit threshold was 111% (active).

With `CCOc1cc(N2CCOCC2)c(OCC)cc1NC(=O)Cn1nc(C)c([N+](=O)[O-])c1C`, the activity change, less the hit threshold is -16.6%.

In the case of `Cc1ccc(NC(=O)CN2C(=O)S/C(=C\c3cccn3-c3cccc(C(=O)O)c3)C2=O)c(C)c1`, the activity change, less the hit threshold was -17.1%.

Regarding `Cc1ccc(NC(=O)c2cc(-c3ccc4c(c3)OCO4)on2)cc1`, the activity change, less the hit threshold was -8.6%.

In the case of `CC1CN(S(=O)(=O)c2ccc(-c3nc4ccccc4s3)cc2)CC(C)O1` (stereo not drawn), the activity change, less the hit threshold was -3.8%.

For `NC(=O)CC1NC(=O)c2ccccc21` (stereo not drawn), the activity change, less the hit threshold was -13.3%.

For `S=c1[nH]nc(-c2cccs2)n1/N=C/c1c(Cl)cccc1Cl`, the activity change, less the hit threshold was 13.1% (active).

As for `COC(=O)CCn1[nH]c(=O)c2ccccc2c1=O`, the activity change, less the hit threshold is -15.8%.

Turning to `COc1ccccc1NC(=O)C(=O)NNC(=O)COc1ccc2ccccc2c1`, the activity change, less the hit threshold is 93.1% (active).

As to `CCC1CCCCN1C(=S)NC(=O)c1cccc([N+](=O)[O-])c1` (stereo not drawn), the activity change, less the hit threshold was 24% (active).
